Assay: small molecules boosting NK-mediated OVCAR3 lysis – imaging, primary NK cells, calcein-AM imaging, primary screen (AID 1508625);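 also: compound given to NK cells 16 h before adding targets at 1.5 to 1 ratio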;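 as to z-score: more negative robust z means stronger NK killing of tumor cells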
Settings: OVCAR3 lysis by primary NK cells, at 5 µM; z-score: measured here: robust Z-score, single-point normalisation

Compound | corrected activity, negative = more killing | z-score
CCCCN(C(=O)c1cnc2n(c1=O)CCS2)c1ccccc1 | -5.28% | -1.68
CN(C(=O)Cn1ncc2c(=O)oc3ccccc3c21)c1ccc(Br)cc1 | -6.99% | -1.72
O=C(c1ccc([N+](=O)[O-])cc1)N1N=C(C2CC2)CC1(O)C(F)F (stereo unspecified) | -2.43% | -1
C=CCN1C(=O)C(=Cc2ccc(OCc3ccccc3Cl)c(OC)c2)SC1=S | -6.24% | -1.98
COc1cc(NC(=O)C(C)Oc2cccc(Cl)c2)cc(OC)c1 (stereo unspecified) | -3.89% | -2.16
CCCCn1c(=S)[nH]c2cc3ccccc3cc2c1=O | -1.52% | -0.403
CC1CCC(NC2CCCc3c2[nH]c2ccc([N+](=O)[O-])cc32)CC1 (stereo unspecified) | 3.89% | 1.7
Cc1ccc(C(=O)Nc2cccc(C(=O)O)c2)cc1S(=O)(=O)Nc1ccc(Br)cc1 | -15% | -3.16
NC(C(=O)O)C(O)c1cccc([N+](=O)[O-])c1 (stereo unspecified) | -0.723% | -0.224
COc1ccc(Cn2c(=S)[nH]c3cc(C(=O)NCc4ccccc4Cl)ccc3c2=O)cc1 | -10.8% | -3.45
Cc1cc(-n2c(N)c(C(N)=O)sc2=S)ccc1Cl | -4.14% | -1.1
Cc1cc(C)c(C=Nc2ccc(-c3ccccc3[N+](=O)[O-])cc2)c(C)c1 | -4.49% | -1.91
O=C1C2CC=C(Cl)CC2C(=O)N1CC1OCCc2ccccc21 (stereo unspecified) | -3.37% | -1.29
CCN(CC)c1ccc(C=NS(=O)(=O)c2ccc(C)cc2)cc1 | -5.15% | -2.76
CCc1ccc(-c2nc3ccccc3c(C(=O)O)c2C)cc1 | -3.44% | -1.41
O=C(CCn1c(SCc2ccccc2Cl)nc2cc3c(cc2c1=O)OCO3)N1CCN(c2ccccc2)CC1 | -5.52% | -1.46
Cc1ccc(C(=O)NC(=Cc2cccnc2)C(=O)Nc2ccc(I)cc2)cc1 | -0.444% | -0.23
Cc1ccccc1C(=O)N1N=C(c2ccc(F)cc2)CC1(O)C(F)(F)F (stereo unspecified) | -4.55% | -2.44
COC(=O)c1ccc(COC(=O)c2cnccn2)cc1 | -1.44% | -0.802
C=CCNC(=O)c1ccc2snnc2c1 | -1.6% | -0.478
Cc1cc2nc3sc(=Cc4ccc(Cl)cc4Cl)c(=O)n3c2cc1C | -1.46% | -0.755
O=C(O)CCn1ncc2ccccc21 | -4.13% | -1.31
c1ccc(-c2ccccc2OCCN2CCNCC2)cc1 | 1.89% | 1.05
C#CCN1C(=O)C(O)(CC(=O)c2cccc3ccccc23)c2ccccc21 (stereo unspecified) | -5.41% | -2.06

Compound | corrected activity, negative = more killing | z-score
CCOc1ccc(C2C(N3C(=O)c4ccc([N+](=O)[O-])cc4C3=O)C(=O)N2c2ccc(Cl)cc2)cc1 (stereo unspecified) | 0.896% | 0.278
CC(C)c1ccc(NC(=O)C2c3ccccc3C(=O)N(C)C2c2cccs2)cc1 (stereo unspecified) | -7.64% | -1.9
O=C(c1cccc(F)c1)N1CCN=C1SCc1ccc(Br)cc1 | -4.87% | -1.2
O=C(CNc1ccc(Br)cc1)c1ccccc1 | -3.77% | -1.4
O=C1C(=O)N(CCCN2CCOCC2)C(c2ccco2)C1=C(O)c1ccc(F)cc1 (stereo unspecified) | -4.3% | -1.86
COc1cccc(C(=O)N2CCN(C(=O)c3ccccc3OC)CC2)c1 | -2.57% | -1.15
COC(=O)c1ccc(C)c(NC(=O)c2ccc(C3SCC(=O)N3Cc3ccccc3)cc2)c1 (stereo unspecified) | -5.82% | -2.22
CCCCC1(CC(=O)N2CCOCC2)C(=O)N(c2ccccc2)N(c2ccccc2)C1=O | -2.63% | -0.786
CC(=O)c1ccc(NC(=O)c2ccc(N)cc2)cc1 | -8.59% | -1.81
CCOc1ccc2nc(SCCC(=O)Nc3ccc(OC)cc3)sc2c1 | -5.58% | -2.99
CCOc1cc(C2Nc3ccccc3NC3=C2C(=O)CC(C)(C)C3)ccc1OC(C)=O (stereo unspecified) | 0.693% | 0.309
CN(C)c1ccc(C(=O)N2N=C(c3ccc(Cl)cc3)CC2(O)C(F)(F)F)cc1 (stereo unspecified) | -4.5% | -1.72
CC(=O)Nc1cccc(N=Cc2cc(Cc3ccccc3)cc([N+](=O)[O-])c2O)c1 | -1.97% | -0.698
CCOc1ccc(-n2c(SCC(=O)c3ccccc3)nc3c([nH]c4ccccc43)c2=O)cc1 | -9% | -2.24
CCC(=O)c1ccc(OCC(=O)O)c(OC)c1 | -0.458% | -0.171
CCOC(=O)C1C(c2ccccc2)NC(=S)NC1(O)C(F)(F)F (stereo unspecified) | -1.39% | -0.43
Cc1ccccc1NC(=O)OCc1ccccc1 | -1.84% | -1.03
c1ccc(CN2CCN(Cc3ccc4ccccc4c3)CC2)nc1 | -2.43% | -1.08
CCOc1ccc(C2C(=C(O)c3ccc(Cl)cc3)C(=O)C(=O)N2c2nc3ccccc3s2)cc1 (stereo unspecified) | -4.47% | -1.71
COC(=O)c1cc(OC)c(OC)cc1NC(=O)c1cc(Cl)ccc1Cl | -1.51% | -0.842
Cc1[nH]c2ccccc2c(=O)c1CN(C)Cc1ccccc1 | 0.566% | 0.175
CCOc1ccc(OCC)c(NC(=O)C2(S(=O)(=O)c3ccc(Cl)cc3)CC2)c1 | -4.65% | -1.32
CCCCN(C)CCn1c(=S)[nH]c2cc3c(cc2c1=O)OCO3 | -6.47% | -1.71
CC(=O)Nc1ccc(-n2c(C)ccc2C)c(C(=O)O)c1 | -2.26% | -1.01

Compound | corrected activity, negative = more killing | z-score
COc1cc(C=NS(=O)(=O)c2cccs2)cc(Br)c1O | -1.94% | -0.74
COc1cccc(CCNc2ccc(N3C(=O)C4CCC(C)CC4C3=O)cc2[N+](=O)[O-])c1 (stereo unspecified) | -3.2% | -1.17
CC(=O)c1cccc(NC(=O)c2ccc(NS(=O)(=O)c3ccccc3)cc2)c1 | -4.58% | -1.71
CCOC(=O)CC(NCc1ccc(Cl)c([N+](=O)[O-])c1)c1cccs1 (stereo unspecified) | -7.84% | -2.12
O=C(c1ccccc1Br)N1N=C(c2ccccc2)CC1(O)C(F)(F)F (stereo unspecified) | -3.24% | -1.24
CSc1nnc2c(n1)OC(c1ccc(OCC(=O)O)cc1)Nc1ccccc1-2 (stereo unspecified) | -2.58% | -0.915
O=C(NN=Cc1cccnc1)c1cc(C2CC2)[nH]n1 | -2.36% | -1.03
COCc1cccc(NS(=O)(=O)Cc2ccccc2)c1 | 0.328% | 0.183
Cc1ccc(C=Cc2nc3ccccc3[nH]2)cc1 | 2.68% | 0.723
CN1C(=O)c2ccccc2C(C(=O)NCCCN2CCCCCC2)C1c1cccs1 (stereo unspecified) | -5.67% | -1.41
Cc1ccccc1CSC1=NCCN1C(=O)c1ccc(OC(C)C)cc1 | -4.64% | -1.14
CCC1CCCCN1C(=O)c1cc2c(=O)n3ccccc3nc2s1 (stereo unspecified) | -5.2% | -1.47
Cc1ccc(S(=O)(=O)n2nnc3ccccc32)c(C)c1C | -4.06% | -1.51
CC(C(=O)NCCCN1CCOCC1)c1ccc([N+](=O)[O-])cc1 (stereo unspecified) | -5.52% | -3.07
COc1ccc(-n2c(=S)[nH]c3cc(C(=O)Nc4cc(C(N)=O)ccc4OC)ccc3c2=O)c(OC)c1 | -3.49% | -1.11
COc1ccccc1NC(=O)c1ccccc1NC(=O)c1ccc(F)cc1 | -2.61% | -1.45
CC(C)(C)c1ccc(C(=O)Nc2ccc(Cl)c(NC(=O)c3ccccc3)c2)cc1 | -4.21% | -1.49
COc1ccccc1CNc1nc(-c2ccc(Br)cc2)nc2ccccc12 | -2.39% | -1.28
CC1=C(C(=O)OCCc2ccccc2)C(c2coc3ccc(C)cc3c2=O)C2=C(CC(c3cccs3)CC2=O)N1 (stereo unspecified) | 0.37% | 0.141
Cc1cc([N+](=O)[O-])ccc1N=Cc1ccc(Br)s1 | -2.22% | -0.944
CC(=O)c1cccc(NC(=O)COc2ccccc2C)c1 | -1.74% | -0.9
Cc1ccc(N2C(=O)CC(NCCc3ccc(F)cc3)C2=O)cc1 (stereo unspecified) | -3.27% | -1.25
COc1cc(C(=O)N2N=C(C3CC3)CC2(O)C(F)(F)F)cc(OC)c1OC (stereo unspecified) | -3.44% | -1.41
CCC(SC1=NCCS1)C(=O)Nc1ccc(S(N)(=O)=O)cc1 (stereo unspecified) | -2.81% | -1.06

Compound | corrected activity, negative = more killing | z-score
COc1cccc(-c2nnc(-c3ccc([N+](=O)[O-])cc3)o2)c1 | 1.18% | 0.417
N[n+]1cnn(CC(=O)c2ccccc2)c1 | -7.75% | -2.46
CCOc1ccc(-c2n[nH]c(C(=O)NN=Cc3cccnc3)c2C)cc1 | -3.11% | -1.36
CC(C)(C)NC(=O)C(=O)NN=Cc1cccc(Br)c1 | -4.27% | -1.82
O=C(NCc1cccc(Cl)c1)c1ccc2c(=O)n(Cc3cccc(Br)c3)c(=S)[nH]c2c1 | -6.41% | -2.04
Cc1ccc(C(=O)Nc2ccc3nn(-c4cccc(Cl)c4)nc3c2)cc1[N+](=O)[O-] | -0.361% | -0.128
CCC(=O)Nc1ccccc1C(=O)C(=O)Nc1ccccc1 | -1% | -0.557
Cc1nnc(NC(=O)CSc2nc3c(c(=O)n2-c2ccccc2)SCC3)s1 | -0.367% | -0.0912
COCCN(CCOC)C(=O)c1cc2c(=O)n3ccccc3nc2s1 | -1.77% | -0.502
CC1(C)COC(c2ccccc2)=N1 | -5.76% | -1.78
NC(=O)CN1CCOCCN(CC(N)=O)CCOCC1 | -12.6% | -2.65
O=[N+]([O-])c1ccc(OCCCN2CCNCC2)cc1 | -3.62% | -2.02
O=C(Cc1ccccc1)Nc1ccc2oc(-c3ccc(I)cc3)nc2c1 | -1.02% | -0.361
COc1ccc2cc3cc(C(=O)NCCCN4CCN(Cc5ccccc5)CC4)oc3nc2c1 | -0.58% | -0.142
COC(=O)c1ccc(CSc2nc3c(cnn3-c3ccc(C)cc3)c(=O)[nH]2)o1 | -3.63% | -0.89
O=C(Nc1ccc2nn(-c3cccc(Cl)c3)nc2c1)c1cccc2ccccc12 | -3.42% | -1.21
O=C1C2C(c3ccc([N+](=O)[O-])cc3)OC3(C(=O)c4ccccc4C3=O)C2C(=O)N1c1ccc(Cl)cc1 (stereo unspecified) | -3.68% | -1.14
Cc1ccc(C)c(N=Cc2c(C)[nH]c3ccccc23)c1 | -2.79% | -1.18
CC(C)(C)c1ccc(C(=O)CC2(O)C(=O)Nc3ccc(Cl)cc32)cc1 (stereo unspecified) | -2.41% | -0.898
COc1ccc(CNCC2OCCc3ccccc32)cc1OC (stereo unspecified) | -5.1% | -1.95
COc1ccccc1C(=O)N1CCN(S(=O)(=O)c2ccc(C)cc2)CC1 | -3.03% | -1.35

Reference: PubChem BioAssay AID1508625 (Wald Lab, School of Medicine, Case Western Reserve …, 2021)
